Reference: PubChem BioAssay (NCI)
About 79,000 compounds went through this panel and 15% of them were active in at least one assay; those are over-represented in the sample as a whole. A number with no mark means an inactive call. The source made the active and inactive calls. No stated cut-off is given here; in the data, active means growth inhibition above about 70%; inactive means the rest.

Legend:
[1] = NCI Yeast Anticancer Drug Screen. Data for the rad50 strain (AID 155);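 further: 0% = growth of vehicle-only cultures of the same strain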; conditions: S. cerevisiae rad50 strain growth inhibition, hits give high values
Procedure, shortened: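 Vehicle-treated cultures provide the reference for the growth inhibition reported for compound-exposed, repair-deficient yeast.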

[2] = NCI Yeast Anticancer Drug Screen. Data for the mec2-1 strain (AID 157); conditions: S. cerevisiae mec2-1 strain, hits give high values
Procedure, shortened: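 Compounds were applied to mec2-1 yeast cells. Their growth was then compared with that of vehicle-treated cultures to give growth inhibition.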

[3] = NCI Yeast Anticancer Drug Screen. Data for the sgs1 mgt1 strain (AID 161);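 further: 0% = growth of cultures given vehicle only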; conditions: S. cerevisiae sgs1 mgt1 strain, hits give high values
Procedure, shortened: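 Compounds are added to genetically altered yeast, and growth is compared with cultures given vehicle alone to give percent inhibition.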

[4] = NCI Yeast Anticancer Drug Screen. Data for the cln2 rad14 strain (AID 165);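 further: 0% = growth equal to vehicle treated cultures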; conditions: S. cerevisiae cln2 rad14 strain, hits give high values
Procedure, shortened: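 Strain: cln2 rad14 yeast, altered in cell cycle control and DNA damage repair. Read-out: growth inhibition vs vehicle.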

[5] = NCI Yeast Anticancer Drug Screen. Data for the bub3 strain (AID 167); conditions: S. cerevisiae bub3 mutant strain, hits give high values
Procedure, shortened: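 Mutant yeast screening strain plus compound; vehicle-treated cultures serve as the 0% inhibition reference.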

[6] = NCI Yeast Anticancer Drug Screen. Data for the mlh1 rad18 strain (AID 175); conditions: S. cerevisiae mlh1 rad18 strain growth inhibition, hits give high values
Procedure, shortened: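 A repair-deficient yeast strain is exposed to test compound, and growth is scored relative to vehicle-treated controls.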

[7] = at 5.0 µM (retest, dose inferred, filed as 0.5)
[8] = at 50.0 µM (retest, dose inferred, filed as 5.0)

SMILES	growth inhibition [1, 7]	growth inhibition [1, 8]	growth inhibition ([1]; at 50.0 µM)	growth inhibition [2, 7]	growth inhibition [2, 8]	growth inhibition ([2]; at 50.0 µM)	growth inhibition [3, 7]	growth inhibition [3, 8]	growth inhibition ([3]; at 50.0 µM)	growth inhibition [4, 7]	growth inhibition [4, 8]	growth inhibition ([4]; at 50.0 µM)	growth inhibition [5, 7]	growth inhibition [5, 8]	growth inhibition ([5]; at 50.0 µM)	growth inhibition [6, 7]	growth inhibition [6, 8]	growth inhibition ([6]; at 50.0 µM)
C/C(CC(O)(C(F)(F)F)C(F)(F)F)=N/Nc1ccc([N+](=O)[O-])cc1[N+](=O)[O-]	16%	99% (active)	99.2% (active)	-11%	99% (active)	99.5% (active)	-2%	99% (active)	99.5% (active)	13%	99% (active)	99.3% (active)	-10%	100% (active)	99.5% (active)	12%	99% (active)	99.3% (active)
CC(=O)OC(C#N)CC(C)(C)/[N+]([O-])=[N+](\[O-])C(C)(C)CC(C#N)OC(C)=O (centres undefined)	6%	44%	23.9%	1%	46%	43.5%	8%	97% (active)	77.3% (active)	14%	61%	3.2%	3%	79% (active)	68.1%	11%	80% (active)	80% (active)
CC1=CC(=O)C(O)=C/C1=C\C=C\c1ccccc1	15%	98% (active)	99.2% (active)	23%	99% (active)	99% (active)	26%	99% (active)	49.4%	6%	97% (active)	98.8% (active)	11%	98% (active)	99% (active)	50%	98% (active)	99.2% (active)
C=CCOC(=O)CC(O)C(=O)OCC=C (centres undefined)	-5%	7%	0.95%	4%	-2%	-12.7%	-1%	3%	-29.6%	1%	-9%	13.8%	0%	-8%	7.85%	-5%	13%	-2.45%
CC(=O)/C(=C\c1ccco1)C(=O)Nc1ccccc1	2%	23%	73.1% (active)	0%	21%	48.2%	13%	26%	80.2% (active)	6%	23%	92.4% (active)	-4%	58%	91.2% (active)	6%	37%	94.7% (active)
Cc1cc(O)c(/C=N/C(=S)Nc2ccc(S(N)(=O)=O)cc2)c(=O)o1	17%	42%	-24.4%	13%	32%	4.9%	19%	57%	-10.2%	8%	39%	-6.55%	31%	56%	1.45%	9%	44%	-33.1%
O=C1C(=O)c2ccc(Br)cc2C(O)=C1C(c1ccccc1)c1ccccc1	29%	60%	25.6%	28%	70% (active)	30.5%	4%	74% (active)	7.4%	24%	63%	14.2%	36%	70% (active)	21.2%	28%	69%	32.5%
c1ccc(CCC2=Nc3ccccc3CO2)cc1	-160%	-155%	7.75%	-48%	-56%	-6.5%	-64%	-63%	12.2%	-67%	-87%	13.3%	-68%	-69%	-18.7%	-126%	-124%	-8.4%
CN(C)C(=O)/N=c1\ss/c(=N\C(=S)N(C)C)n1-c1ccccc1	-1%	78% (active)	68.2%	-9%	56%	45.8%	4%	95% (active)	72% (active)	-17%	29%	41.6%	-8%	50%	68.5%	9%	92% (active)	62.2%
Cc1noc(NS(=O)(=O)c2ccc(NCc3c4ccccc4nc4cc(Cl)ccc34)cc2)c1C	4%	-13%	98.5% (active)	4%	-7%	98.9% (active)	5%	-6%	98.5% (active)	1%	-3%	98.2% (active)	9%	-3%	98.2% (active)	3%	-5%	98.3% (active)
COc1cc2c3c(c4ccc(OC)c(OC)c4c2cc1OC)CN1CCC[C@@H]1C3	11%	95% (active)	92% (active)	8%	99% (active)	93.5% (active)	15%	96% (active)	93% (active)	1%	92% (active)	91.2% (active)	8%	98% (active)	92.3% (active)	-29%	93% (active)	88.5% (active)
CCCCCCCCCCCCOC(=O)CC1CC(C(C)=O)C1(C)C (centres undefined)	2%	-9%	18.5%	0%	-7%	-20.8%	0%	-7%	24.1%	1%	-8%	84.3% (active)	-3%	-13%	11.2%	25%	-4%	41.2%
Cc1ccc2ccc(C(Nc3ccccc3)c3ccncc3)c(O)c2n1 (centres undefined)	-6%	92% (active)	90.8% (active)	-2%	95% (active)	82.8% (active)	4%	87% (active)	43.5%	-6%	81% (active)	49.3%	-7%	92% (active)	81.1% (active)	-5%	92% (active)	89% (active)
